Here are results for 36 molecules from PubChem BioAssay.

Each structure is given as a SMILES string.

Sequence of Torsin-1A (Homo sapiens) (O14656 whole entry, looked up): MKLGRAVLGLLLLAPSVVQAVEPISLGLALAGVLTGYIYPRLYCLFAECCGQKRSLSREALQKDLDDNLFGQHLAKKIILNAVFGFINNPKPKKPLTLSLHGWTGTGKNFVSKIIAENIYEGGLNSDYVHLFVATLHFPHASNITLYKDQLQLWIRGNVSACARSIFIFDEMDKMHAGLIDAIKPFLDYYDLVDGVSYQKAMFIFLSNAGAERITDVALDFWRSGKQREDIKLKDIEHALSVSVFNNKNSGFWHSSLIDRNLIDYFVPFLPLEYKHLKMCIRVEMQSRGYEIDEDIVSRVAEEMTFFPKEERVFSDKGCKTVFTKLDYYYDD

This assay concerns the target Torsin-1A (Homo sapiens) (UniProt O14656). Put plainly: torsin A mutant lysate binding on microarrays – cell lysate, small-molecule microarray, COS7 lysate, 635/667 nm fluorescence, primary screen (AID 1150).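 Note: score pools 667 nm emission and signal to noise measuring lysate protein binding.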 The conditions noted are these: COS7 hTOR1A mutant lysate, 635 nm fluorescence, higher = more signal.
Turning to `COC(=O)CC=C[C@@H](C)[C@@H](C=NOC(C)CN1CCCCc2nc(C)c(C)cc21)OC` (stereo partly specified), the composite z-score is 2.65.
Consider `CCOC(=O)[C@H](CC(C)C)NC(=O)CCC1CC(OC(=O)NCc2ccc3c(c2)OCO3)CC2(CCCC(COC(=O)NCCc3ccc(Cl)cc3)O2)O1` (stereo partly specified), for which the composite z-score worked out at 0.361.
For `CC(CCN1CCc2nc(-c3ccccc3)c(-c3ccccc3)cc2C1)=NO[C@H](C)c1cn([C@H](CO)Cc2ccccc2)nn1` the value was 1.23.
With `CC(CCC(=O)OC[C@H]1O[C@H](C#Cc2ccccc2)C=C[C@@H]1Oc1ccc(C)cc1)=NO[C@H](C)c1cn([C@@H]2COC[C@H]2O)nn1`, the composite z-score was found to be 0.326.
With `CC(CCN1CCc2nc(-c3ccccc3)c(-c3ccccc3)cc2C1)=NOC(C)CN1CCCc2nc(C)c(C)cc21` (stereo unspecified) the figure was 0.432; with `CCC1=NOC(CCC2CC(OC(=O)NCc3cccc4c3OCO4)CC3(CCCC(COC(=O)NCCc4ccc(Cl)cc4)O3)O2)C1` (stereo unspecified), 0.672.
In turn, `CCOC(=O)CCN1C(=O)[C@H]2[C@@H]3C(=CC[C@H]2C1=O)C(=O)[C@H]1O[C@H]1[C@H]3O` yielded a composite z-score of 0.914.
Turning to `CON=C(C)CCC(=O)OC[C@H]1O[C@H](C#Cc2ccccc2)C=C[C@@H]1Oc1ccc(C)cc1`, the composite z-score was -0.0451.
In the case of `Cc1cc2c(nc1C)CCCCN2CC(O)CN1CCCc2nc(-c3ccc(Br)cc3)ccc21` (stereo unspecified), the composite z-score turned out to be 0.154.
Molecule `COC(=O)[C@H](C)NC(=O)CCC1CC(OC(=O)NCc2cccc3ccccc23)CC2(CCCC(COC(=O)NCCc3ccccc3OC)O2)O1` (stereo partly specified) showed a composite z-score of 0.406.
With `CC#CCOCCC=C1c2ccccc2[C@@H](OC)[C@@H]1C`, the composite z-score came out at 0.481.
With `CCO[C@H](c1cc(OC)cc([N+](=O)[O-])c1OC)[C@H](C)[C@@H](OC)[C@H](C)C=CCC(=O)OC` the figure was 0.294; with `O=C1[C@H]2[C@H]3[C@H](O)[C@H](O)CC(=NOC[C@@H](O)COCc4ccco4)[C@@H]3CC[C@H]2C(=O)N1c1cccc(Oc2ccccc2)c1`, 0.94.
For the molecule `COC(=O)[C@@H]1CC[C@H](C)[C@@H](c2ccc(Br)cc2)N1C[C@@H](O)CN=[N+]=[N-]`, the composite z-score is -0.117.
For `CCOC(=O)[C@H](Cc1ccccc1)NC(=O)CCC1CC(OC(=O)NCc2cccc3ccccc23)CC2(CCCC(COC(=O)NCC3CCCCC3)O2)O1` (stereo partly specified), the composite z-score came out at 0.224.
With `C#CCCCON=C1[C@H]2CCn3c(=O)n([C@@H](CC)c4ccccc4)c(=O)n3[C@H]2[C@H](O)[C@@H]2O[C@H]12` the figure was 0.472.
With `C[C@@H]1C=CCC(=O)OC[C@H](C)C(=O)N[C@@H](Cc2ccccc2)C(=O)OC1`, the composite z-score stood at 0.59.
For `Cc1ccc2[nH]c3nc(CCCn4ccnc4-c4ccccc4)nnc3c2c1` the value was 0.807; for `CC(CCN1CCc2nc(-c3ccccc3)c(-c3ccccc3)cc2C1)=NO[C@@H](C)c1cc(-c2c(C)cc(C)cc2C)no1`, 0.153.
With `O=C1[C@H]2CCn3c(=O)n(Cc4cc5c(cc4Cl)OCO5)c(=O)n3[C@H]2[C@H](O)[C@@H]2O[C@H]12` the figure was -0.343.
As to `CCCNC(=O)OC[C@H]1O[C@H](CCON=C[C@@H](NS(=O)(=O)c2ccc(C)cc2)[C@H](C)C=CCC(=O)OC)C=C[C@@H]1Oc1ccc(OC)cc1`, the composite z-score amounted to 0.488.
With `CCN1C(=O)[C@H]2[C@H]3[C@H](O)[C@H](O)CC(=NOCC[C@@H]4C=C[C@H](OC(C)=O)[C@@H](COC(C)=O)O4)[C@@H]3CC[C@H]2C1=O` the figure was 0.296.
Regarding `COc1ccc(O[C@H]2C=C[C@@H](c3ccccc3)O[C@@H]2COC(=O)CCC(C)=NOC[C@@H](O)COCc2ccco2)cc1`, the composite z-score is -2.73.
For `CC(C)[C@@H](OCc1ccccc1)[C@H](C)C=NOC[C@@H](O)[C@H]1O[C@@H]2OC(C)(C)O[C@@H]2[C@H]1O` the value was 0.284; for `O=C1C2=CC[C@H]3C(=O)N(Cc4ccccc4)C(=O)[C@H]3[C@H]2[C@H](O)[C@@H]2O[C@H]12`, 0.216; for `COC(=O)[C@H](C)NC(=O)CCC1CC(OC(=O)NCc2ccc3c(c2)OCO3)CC2(CCCC(COC(=O)NCc3ccccc3)O2)O1` (stereo partly specified), 0.177.
Take `CC(C)CON=C1C[C@@H](O)[C@@H](O)[C@@H]2[C@@H]3C(=O)N(Cc4ccccc4)C(=O)[C@@H]3CC[C@H]12`: the composite z-score was found to be 0.208.
With `O=C1[C@H]2[C@H]3[C@H](O)[C@H](O)CC(=NO[C@@H]4O[C@H](CO)[C@@H](O)[C@H](O)[C@H]4O)[C@H]3CC[C@H]2C(=O)N1c1ccc(F)cc1F` the figure was 0.189; with `CC(=O)OC[C@H]1O[C@@H](ON=C2[C@H]3CCn4c(=O)n(-c5ccccc5)c(=O)n4[C@H]3[C@H](O)[C@@H]3O[C@H]23)[C@H](OC(C)=O)[C@@H](OC(C)=O)[C@@H]1OC(C)=O`, 0.422; with `C#CCCCON=C1C[C@@H](O)[C@@H](O)[C@@H]2[C@@H]3C(=O)N([C@@H](C)c4ccccc4)C(=O)[C@@H]3CC[C@@H]12`, -0.434.
For `O=C1[C@H]2[C@H]3[C@H](O)[C@H](O)CC(=NOC[C@@H](O)COCc4ccco4)[C@@H]3CC[C@H]2C(=O)N1C1CCCCC1` the value was 1.25; for `C[C@]12CCC3c4ccc(OCC5CO5)cc4CCC3C1CC[C@@H]2O` (stereo partly specified), 0.241; for `CCOC(=O)CCN1C(=O)[C@H]2[C@H]3[C@H](O)[C@H](O)CC(=NO[C@@H]4O[C@H](CO)[C@@H](O)[C@H](O)[C@H]4O)[C@H]3CC[C@H]2C1=O`, 0.307.
With `C=CCOCC1CN2[C@@H](CC[C@@H](C)[C@@H]2c2ccc(Br)cc2)C(=O)O1` (stereo partly specified) the figure was 0.499; with `CO[C@H]1COC(=O)[C@H](C)COC(=O)[C@@H](OCc2ccccc2)C=C[C@@H]1C`, 0.214; with `CC(C)=NOC(C)CN1CCCc2nc(C)c(C)cc21` (stereo unspecified), 0.386.
